FBW7 act = activators of human E3 ligase FBW7. Q969H0. AlphaScreen FBW7–phospho-cyclin E peptide binding, activator screen. normalized activity (activation), % at 26.1 µM. actives 0.13% (n = 650,000). AID 1259310; in the data active = normalized activity above about 1.9%;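 also: purified mutant Fbw7 with reduced substrate affinity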
MITF inh = inhibitors of human MITF; AID 1259374; inhibition, % at 2.6 µM; actives 0.91% (n = 650,000); AlphaScreen MITF homodimerization, bead proximity signal; O75030; in the data active = inhibition above about 50%
Target sequence (O75030 whole entry, looked up): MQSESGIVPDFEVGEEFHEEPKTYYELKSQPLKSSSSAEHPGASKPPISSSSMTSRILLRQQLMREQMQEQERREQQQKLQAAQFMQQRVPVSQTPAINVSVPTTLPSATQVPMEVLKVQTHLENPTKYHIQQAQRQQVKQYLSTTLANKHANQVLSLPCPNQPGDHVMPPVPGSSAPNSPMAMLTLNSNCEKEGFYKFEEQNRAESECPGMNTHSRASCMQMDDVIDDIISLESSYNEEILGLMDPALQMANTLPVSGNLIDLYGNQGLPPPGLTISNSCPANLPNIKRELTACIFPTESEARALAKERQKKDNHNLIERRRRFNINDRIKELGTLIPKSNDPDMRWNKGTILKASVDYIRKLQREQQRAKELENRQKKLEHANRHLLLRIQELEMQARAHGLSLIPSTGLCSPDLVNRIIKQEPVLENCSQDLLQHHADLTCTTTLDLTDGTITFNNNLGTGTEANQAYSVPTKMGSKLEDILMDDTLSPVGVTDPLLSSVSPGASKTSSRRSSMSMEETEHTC
GPR151 ag = activators of human GPR151 | Q8TDV0 | PathHunter beta-arrestin GPR151 cells, luminescence | activation, % at 11.2 µM | actives 1% (n = 650,000) | AID 1508602; in the data active = activation above about 4.9%
TEAD-YAP block = TEAD-YAP interaction inhibition; AID 1259422; inhibition, % at 9.12 µM; HEK-TIYL cells, TEAD-Gal4/YAP UAS-luciferase luminescence; actives 1.4% (n = 640,000); in the data active = inhibition above about 32%
GPR151 confirm = human GPR151 activation, confirmation screen; GPR151 PathHunter beta-arrestin cells, luminescence, 90 min; % of EA-reagent control over plate median; shares compounds with GPR151 ag; activation, % at 11.2 µM; AID 1508609; 6,700 tested, under 10 active;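 active = mean percent activation across replicates above the confirmation screen cutoff of 4.91%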
GPR119 counter = counter-screen for GPR151 activators: effect on human GPR119. shares compounds with GPR151 ag. GPR119 PathHunter beta-arrestin cells, luminescence, 90 min; 0 = compound-well median, 100 = enzyme-acceptor control. activation, % at 11.2 µM. actives 0.3% (n = 6,700). AID 1508611;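 active = mean percent activation in the counterscreen above 29.09%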;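 also: counterscreen on off-target GPR119 to flag nonselective hits from the GPR151 activator screen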
Large screens that a line does not name were inactive (follow-up assays come after a bar, where shown). Hits are enriched below; roughly 3.5% of the tested compounds scored in any of these assays.

O=c1cc(Nc2ccc3c(c2)OCCO3)[nH]c(=O)n1-c1ccc(Cl)cc1	none
CCCCNC(=O)C(CC)Sc1nnc(-c2ccccc2)c(-c2ccccc2)n1 (centres undefined)	GPR151 ag 5.5 | GPR151 confirm inactive | GPR119 counter inactive
Cc1c(C(=O)OC(C)C)sc(NC(=O)c2ccccc2F)c1C#N	GPR151 ag 5.8 | GPR151 confirm inactive | GPR119 counter inactive
O=C(NCCOc1ccccc1)c1ccnc(-c2csc3ccccc23)c1	GPR151 ag 4.9 | GPR151 confirm inactive | GPR119 counter inactive
CCOC(=O)COc1ccc(S(=O)(=O)NC(C)CC)cc1 (centres undefined)	GPR151 ag 5.3 | GPR151 confirm inactive | GPR119 counter inactive
Cc1nnsc1C(=O)N(C)c1ccccc1	GPR151 ag 8.2 | GPR151 confirm inactive | GPR119 counter inactive
Cc1c(CN2CCCC(c3[nH]ncc3-c3ccc(Cl)cc3)C2)cnn1C (centres undefined)	none
c1cncc(Nc2nc(NC3CC3)c3ncn(-c4ccsc4)c3n2)c1	none
CCOc1ccc(NC(=O)CSc2nc3ccc(N4CCCCC4)cc3c(=O)n2Cc2ccccc2)cc1	GPR151 ag 7.7 | GPR151 confirm inactive | GPR119 counter inactive
Oc1ccccc1-c1nc2ccc(Br)cn2c1NCC1CCCO1 (centres undefined)	none
CCOc1ccc(C2=NN3C(C2)c2cccc(OC)c2OC32CCC(C)CC2)cc1 (centres undefined)	none
C/C(=N/NC(=O)CNC(=O)c1ccccc1O)c1ccc(F)cc1	none
CCOC(=O)c1ccc(-n2c(=S)sc3c(=O)n(-c4ccc(F)cc4)c(SCC#N)nc32)cc1	none
CCCOc1ccc(C(=O)NC(=S)Nc2sc3c(c2C(N)=O)CCCCCC3)cc1	none
CCC(=O)Nc1sc2c(c1C(=O)Nc1ccccc1C(=O)OC)CCC(C(C)(C)C)C2 (centres undefined)	GPR151 ag 5.2 | GPR151 confirm inactive | GPR119 counter inactive
CCc1c(C)nc2c(C(=O)NCCc3ccccc3)c[nH]n2c1=O	none
O=C(O)C/C(=C\c1ccc2c(c1)OCCO2)c1nc2ccccc2s1	none
O=S(=O)(c1ccc(F)c(Cl)c1)N1CCN(c2cc(N3CCOCC3)ncn2)CC1	none
O=C(Nc1ccc(-c2ccn[nH]2)cc1)C1CCCN(Cc2ccc(F)cc2)C1 (centres undefined)	none
Cc1ccc(-n2c(-c3ccco3)n[nH]c2=S)cc1C	none
CC(C(=O)O)N1C(=O)/C(=C/C=C/c2ccccc2)SC1=S (centres undefined)	GPR151 ag 7.4 | GPR151 confirm inactive | GPR119 counter inactive
CCCCNC(=S)NNC(=O)C(=O)NNC(=S)NCCCC	GPR151 ag 6.4 | GPR151 confirm inactive | GPR119 counter inactive
CCOC(=O)c1cnc(SC2CC(=O)N(c3cccc(F)c3)C2=O)nc1N (centres undefined)	GPR151 ag 7.5 | GPR151 confirm inactive | GPR119 counter inactive
COc1cc(NC(=O)c2sc3nc4n(c(=O)c3c2C)CCCC4)cc(OC)c1OC	GPR151 ag 12 | GPR151 confirm inactive | GPR119 counter inactive
CSc1ccc(C(=O)NCc2nc(-c3ccncc3)n[nH]2)s1	none
CCCc1cc(CN(C)C(=O)C2CC(Cc3cccc(OC)c3)=NO2)[nH]n1 (centres undefined)	none
O=C(NCCCN1CCOC(c2ccccc2)C1)c1cccc2ccccc12 (centres undefined)	none
COc1ccc([N+](=O)[O-])cc1NC(=O)c1cc(OC)c(OC)c(OC)c1Br	none
CCOc1c(/C=C2\C(=O)N(c3ccccc3)N=C2C)cccc1OC	none
Cc1ccc(-n2ncc3c(SCC(=O)Nc4ccc(C(N)=O)cc4)ncnc32)c(C)c1	GPR151 ag 5.3 | GPR151 confirm inactive | GPR119 counter inactive
COc1ccc(C2Nc3ccccc3S(=O)(=O)N2Cc2ccccc2)cc1[N+](=O)[O-] (centres undefined)	none
O=C(Nc1ccc2oc(-c3ccc(F)cc3Cl)nc2c1)c1ccc([N+](=O)[O-])cc1	none
Cc1ccc(Nc2nc3nonc3n3nnnc23)cc1C	none
COC(=O)NNC(=S)NCc1ccc(C)cc1	GPR151 ag 5.6 | GPR151 confirm inactive | GPR119 counter inactive
